Laboratory results from PubChem BioAssay (NCI).
The panel holds about 79,000 compounds, 15% with a hit somewhere; the sample as a whole holds those more often. The source made the active and inactive calls. Cut-off read from the data, not from the text of the source: active = growth inhibition above about 70%; inactive = the rest.

How the values were obtained:
[1] = NCI Yeast Anticancer Drug Screen. Data for the rad52 strain (AID 147);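 note: 0% = growth of vehicle-treated control cultures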; conditions: S. cerevisiae rad52 mutant growth inhibition, hits give high values
Procedure, shortened: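 Here a repair-compromised yeast strain receives each compound; its growth is then quantified and normalised to vehicle-only controls.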

[2] = NCI Yeast Anticancer Drug Screen. Data for the wt1 strain (AID 149);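 note: 0% = growth of vehicle-treated wt1 cultures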; conditions: S. cerevisiae wt1 strain (SPY 50644) growth inhibition, hits give high values
Procedure, shortened: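 wt1 strain grown with compound or vehicle; inhibition taken from the growth difference.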

[3] = NCI Yeast Anticancer Drug Screen. Data for the rad50 strain (AID 155);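 note: 0% = growth of vehicle-only cultures of the same strain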; conditions: S. cerevisiae rad50 strain growth inhibition, hits give high values
Procedure, shortened: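 DNA repair mutant yeast, compound exposure, growth read-out; inhibition is taken relative to vehicle.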

[4] = NCI Yeast Anticancer Drug Screen. Data for the mec2-1 strain (AID 157); conditions: S. cerevisiae mec2-1 strain, hits give high values
Procedure, shortened: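 Using mec2-1 yeast: add compound, measure growth, express inhibition versus vehicle-treated cultures.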

[5] = NCI Yeast Anticancer Drug Screen. Data for the rad14 strain (AID 159);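 note: 0% = growth of vehicle-treated control cultures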; conditions: S. cerevisiae rad14 strain growth inhibition, hits give high values
Procedure, shortened: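 DNA repair-defective yeast, compound-exposed; % growth inhibition derived by comparison with vehicle-treated controls.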

[6] = NCI Yeast Anticancer Drug Screen. Data for the sgs1 mgt1 strain (AID 161);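 note: 0% = growth of cultures given vehicle only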; conditions: S. cerevisiae sgs1 mgt1 strain, hits give high values
Procedure, shortened: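 Growth of a repair-deficient yeast mutant was monitored after compound treatment and expressed as inhibition relative to vehicle-treated cultures.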

[7] = NCI Yeast Anticancer Drug Screen. Data for the CLN2oe strain (AID 163);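 note: 0% = growth of vehicle-only control cultures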; conditions: S. cerevisiae CLN2oe strain, hits give high values
Procedure, shortened: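 Whole-cell yeast growth assay. A strain engineered for altered cell-cycle control received compound, and inhibition relative to vehicle-treated cultures was recorded.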

[8] = NCI Yeast Anticancer Drug Screen. Data for the cln2 rad14 strain (AID 165);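 note: 0% = growth equal to vehicle treated cultures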; conditions: S. cerevisiae cln2 rad14 strain, hits give high values
Procedure, shortened: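 Yeast strain cln2 rad14, bearing defects in cell cycle control and DNA repair, serves as the test system; values reflect growth inhibition compared with vehicle.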

[9] = NCI Yeast Anticancer Drug Screen. Data for the wt2 strain (AID 169);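 note: 0% = growth of vehicle-treated yeast cultures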; conditions: S. cerevisiae wt2 strain growth inhibition, hits give high values
Procedure, shortened: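 Treated yeast vs. vehicle-treated yeast: growth inhibition determined.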

[10] = NCI Yeast Anticancer Drug Screen. Data for the mlh1 strain (AID 171);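 note: 0% = growth of vehicle-treated control cultures of the same strain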; conditions: S. cerevisiae mlh1 strain growth inhibition, hits give high values
Procedure, shortened: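 A yeast strain with a defined genetic lesion serves as the test organism. Cultures receive compound or vehicle, and growth is measured.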

[11] = NCI Yeast Anticancer Drug Screen. Data for the sgs1 strain (AID 173);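 note: 0% = growth of vehicle-only control cultures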; conditions: S. cerevisiae sgs1 mutant, hits give high values
Procedure, shortened: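 A genetically defined yeast mutant is incubated with the test compound, and its growth is compared to that of the same strain given vehicle.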

[12] = NCI Yeast Anticancer Drug Screen. Data for the mlh1 rad18 strain (AID 175); conditions: S. cerevisiae mlh1 rad18 strain growth inhibition, hits give high values
Procedure, shortened: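 Steps: expose repair-defective yeast to compound; measure growth; express inhibition against vehicle-treated controls.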

[13] = NCI Yeast Anticancer Drug Screen. Data for the rad18 strain (AID 177); conditions: S. cerevisiae rad18 mutant growth inhibition, hits give high values
Procedure, shortened: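 Measured value is growth inhibition of a yeast strain bearing a DNA repair alteration, referenced to vehicle-treated cells.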

[14] = NCI Yeast Anticancer Drug Screen. Data for the mgt1 strain (AID 153); conditions: S. cerevisiae mgt1 mutant growth inhibition, hits give high values
Procedure, shortened: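 Measured: inhibition of mgt1 yeast growth by compound, normalized to vehicle-treated cultures.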

[15] = NCI Yeast Anticancer Drug Screen. Data for the bub3 strain (AID 167); conditions: S. cerevisiae bub3 mutant strain, hits give high values
Procedure, shortened: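 In this screen, a yeast mutant lacking normal mitotic checkpoint function is challenged with compound. Relative growth versus vehicle gives the inhibition value.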

[16] = at 5.0 µM (retest, dose inferred, filed as 0.5)
[17] = at 50.0 µM (retest, dose inferred, filed as 5.0)

Measured: growth inhibition

Oc1ccc2c(c1)C(O)CCCC2 (stereo not given)
active: [1]; at 100.0 µM 86% | [3]; [17] 97% | [3]; at 50.0 µM 77.8% | [3]; at 100.0 µM 91% | [4]; [17] 82% | [5]; at 100.0 µM 95% | [6]; [17] 98% | [10]; at 100.0 µM 90% | [11]; at 100.0 µM 93% | [12]; [16] 87% | [12]; [17] 99% | [12]; at 50.0 µM 86.8% | [13]; at 100.0 µM 90%
inactive: [1]; at 1.2 µM 5% | [1]; at 3.7 µM 9% | [1]; at 11.0 µM 25% | [1]; at 33.0 µM 38% | [2]; at 1.2 µM -3% | [2]; at 3.7 µM -7% | [2]; at 11.0 µM -4% | [2]; at 33.0 µM -1% | [2]; at 100.0 µM 18% | [3]; at 1.2 µM 4% | [3]; at 3.7 µM 16% | [3]; [16] 31% | [3]; at 11.0 µM 28% | [3]; at 33.0 µM 46% | [4]; at 1.2 µM -3% | [4]; at 3.7 µM -1% | [4]; [16] 6% | [4]; at 11.0 µM 2% | [4]; at 33.0 µM 7% | [4]; at 50.0 µM 58.6% | [4]; at 100.0 µM 46% | [5]; at 1.2 µM 5% | [5]; at 3.7 µM 13% | [5]; at 11.0 µM 23% | [5]; at 33.0 µM 43% | [6]; [16] 65% | [6]; at 50.0 µM 34.1% | [7]; at 1.2 µM -4% | [7]; at 3.7 µM -6% | [7]; at 11.0 µM -3% | [7]; at 33.0 µM 7% | [7]; at 100.0 µM 42% | [8]; [16] 0% | [8]; [17] 36% | [8]; at 50.0 µM 35.4% | [9]; at 1.2 µM -5% | [9]; at 3.7 µM -4% | [9]; at 11.0 µM 25% | [9]; at 33.0 µM 4% | [9]; at 100.0 µM 69% | [10]; at 1.2 µM 2% | [10]; at 3.7 µM 10% | [10]; at 11.0 µM 15% | [10]; at 33.0 µM 29% | [11]; at 1.2 µM 5% | [11]; at 3.7 µM 19% | [11]; at 11.0 µM 24% | [11]; at 33.0 µM 43% | [13]; at 1.2 µM 2% | [13]; at 3.7 µM 10% | [13]; at 11.0 µM 20% | [13]; at 33.0 µM 36%

O=[N+]([O-])c1cc(S(=O)(=O)Nc2ccccc2)ccc1Nc1ccccc1
inactive: [1]; at 1.2 µM 0% | [1]; at 3.7 µM 13% | [2]; at 1.2 µM -16% | [2]; at 3.7 µM -19% | [14]; at 1.2 µM -18% | [14]; at 3.7 µM 11% | [3]; at 1.2 µM 11% | [3]; at 3.7 µM 28% | [3]; [16] 51% | [4]; at 1.2 µM 18% | [4]; at 3.7 µM 19% | [4]; [16] 39% | [5]; at 1.2 µM -26% | [5]; at 3.7 µM -29% | [6]; [16] 2% | [7]; at 1.2 µM 14% | [7]; at 3.7 µM -1% | [15]; at 1.2 µM 15% | [15]; at 3.7 µM 40% | [15]; [16] -7% | [10]; at 1.2 µM -26% | [10]; at 3.7 µM -15% | [11]; at 1.2 µM 0% | [11]; at 3.7 µM -8% | [12]; [16] 33% | [13]; at 1.2 µM -3% | [13]; at 3.7 µM 18%
active: [1]; at 11.0 µM 95% | [1]; at 33.0 µM 91% | [1]; at 100.0 µM 76% | [2]; at 11.0 µM 94% | [2]; at 33.0 µM 91% | [2]; at 100.0 µM 81% | [14]; at 11.0 µM 89% | [14]; at 33.0 µM 92% | [14]; at 100.0 µM 82% | [3]; at 11.0 µM 93% | [3]; at 33.0 µM 89% | [3]; [17] 94% | [3]; at 50.0 µM 80% | [3]; at 100.0 µM 75% | [4]; at 11.0 µM 93% | [4]; at 33.0 µM 89% | [4]; [17] 96% | [4]; at 50.0 µM 81.2% | [4]; at 100.0 µM 78% | [5]; at 11.0 µM 89% | [5]; at 33.0 µM 89% | [5]; at 100.0 µM 77% | [6]; [17] 91% | [6]; at 50.0 µM 85.5% | [7]; at 11.0 µM 94% | [7]; at 33.0 µM 89% | [7]; at 100.0 µM 76% | [15]; at 11.0 µM 94% | [15]; at 33.0 µM 91% | [15]; [17] 86% | [15]; at 50.0 µM 76.2% | [15]; at 100.0 µM 76% | [10]; at 11.0 µM 90% | [10]; at 33.0 µM 91% | [10]; at 100.0 µM 79% | [11]; at 11.0 µM 91% | [11]; at 33.0 µM 91% | [11]; at 100.0 µM 83% | [12]; [17] 98% | [12]; at 50.0 µM 77.7% | [13]; at 11.0 µM 95% | [13]; at 33.0 µM 91% | [13]; at 100.0 µM 79%
